Bioassay records deposited in PubChem BioAssay by National Center for Advancing Translational Sciences (NCATS).
Pin1 inhibitor: blocks the human prolyl isomerase Pin1; 0.009% of 390,000 active; Potency, µM (top dose mostly 115 µM), inactives show at the highest dose activity, negative = inhibition, most hits filed as inhibitors; Q13526; AID 504891; Pin1 FP peptide displacement, HiFluor488, 10 min; active = well fitted inhibition curve with a large enough effect in the polarisation, with a control signal flat, not every such curve was filed as active; inconclusive = small, poorly fitted or top-dose-only effect, or effect the other way, or a change in a side signal; inactive = no such curve, though single readings can be large or run the other way; the % refers to the polarisation; also: % is scaled to controls: 0 for no effect and ±100 for the full control effect
Target sequence (Q13526 whole entry, looked up): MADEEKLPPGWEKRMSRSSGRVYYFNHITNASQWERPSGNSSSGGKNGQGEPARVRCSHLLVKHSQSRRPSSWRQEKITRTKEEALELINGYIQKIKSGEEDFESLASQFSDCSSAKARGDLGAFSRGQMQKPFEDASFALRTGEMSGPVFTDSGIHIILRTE
Nrf2 activator: Nrf2 pathway activation; AREc32 ARE-luciferase reporter (MCF7-derived line), luminescence, 24 h; AID 624171; 0.31% of 410,000 active; Potency, µM (top dose mostly 46.1 µM), without a hit: at the highest dose activation, hits mostly activators; also: % of control where 0% means no effect; nearly all actives have a fitted effect of over 65% in size
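AREc32_Fluc, 1000 cells/well, OPTI-MEM + 5% FBS, o/n 37 deg C 5% CO2; 23 nL cpd by pin tool, 24 hr; Steady-Glo 30 min RT, luminescence.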
A549 viability: counter-screen for Nrf2 inhibitors: cytotoxicity in A549 cells. Potency, µM (series often up to 46 µM), for inactives: at the highest dose activity change, negative = cytotoxicity, hits mostly inhibitors. 0.16% of 390,000 active. A549 ARE-Fluc cells, CellTiter-Fluor viability, 18-24 h; also: % is scaled to controls: 0 for no effect and ±100 for the full control effect
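Cytotoxicity counterscreen: CellTiter-Fluor fluorescence was measured in A549 ARE_Fluc cells after 18-24 h of compound exposure in a concentration series. The subsequent BugLite luminescent read reports ARE-luciferase activity.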
Nrf2 inh: Nrf2 pathway inhibition; A549 ARE-Fluc reporter, luciferase luminescence, 18-24 h; Potency, µM (series often up to 46 µM), for inactives: at the top dose activity change, negative = inhibition, usual class: inhibitors; 2.1% of 360,000 active; also: % is scaled to controls: 0 for no effect and ±100 for the full control effect; nearly all actives have a fitted effect of over 60% in size
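Nrf2 function is reported as luminescence of an ARE-controlled luciferase in A549 cells. Compounds were tested at several concentrations, and a CellTiter-Fluor read on the same wells flagged cytotoxicity.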
* marks the source's active call; other numbers are inactive results; ? = inconclusive; · = no result given; [ ] = remark or other dose. Most compounds without a hit are left out; they make up all but 2.2% or so of the library. Unless noted, calls follow the shape of the dose curve; as a rule, active = well fitted curve in the direction sought with a large enough effect; inconclusive = small, poorly fitted or top-dose-only effect, or another doubt; inactive = no such curve, though single readings can be large; an effect the other way counts as inactive or inconclusive. Potency is read from the fitted curve at half-maximal effect.

SMILES	Pin1 inhibitor	Nrf2 activator	A549 viability	Nrf2 inh
CCOC(=O)c1cccc(NC(=O)c2ccc(NC(=O)C3CCCO3)cc2)c1 (stereo not given)	-5.0%	0.5%	-28.9%	11.6µM*
Cc1cc(C)cc(Nc2cc(C(=O)NCc3ccccc3)c3ccccc3n2)c1	?	6.4%	-14.9%	?
COc1ccc(C(=O)N/N=C/C(Br)=C/c2ccccc2)cc1	2.0%	15.8µM*	-3.6%	-12.8%
Cc1nccc(-c2cccc(N/N=C(\C#N)C(=O)c3ccccc3)c2)n1	-2.8%	0.3%	-17.0%	?
C=C1CCN(C(C(=O)O)C(C)C)S(=O)(=O)c2ccccc21 (stereo not given)	-9.0%	·	-4.6%	-10.0%
Cc1ccc(Oc2nnc(-c3cccs3)c3ccccc23)cc1	-1.5%	-0.7%	3.0%	-4.2%
CC(C)CCCCCCCCCCCCC(=O)NCC(=O)NC1C(C)OC(Nc2ncnc3nc[nH]c23)C(O)C1O (stereo not given)	6.0%	-2.2%	?	0.0366µM*
CCCCNC(=O)N1CCN(c2ccnc3cc(Cl)ccc23)CC1	16.4%	0.5%	-4.1%	10.3µM*
COc1ccc(-c2onc(C)c2C)cc1S(=O)(=O)NC1CCCCC1	-0.4%	3.1%	-1.0%	-21.3%
CN(CC(=O)Nc1ccc(Cl)c(C(F)(F)F)c1)C(=O)C1CCC1	0.8%	0.4%	-2.6%	-13.2%
O=C(NCCOc1ccccc1F)c1cccc(S(=O)(=O)N2CCN(c3ccccc3)CC2)c1	14.8%	2.2%	-6.6%	4.61µM*
CCC(CC)C(=O)Nc1ccc(C(=O)OCc2cc(=O)n3nc(C4CC4)sc3n2)cc1	4.7%	-0.6%	4.0%	·
CCOc1ccc(CCNC(=O)c2cccc(-n3c(C)nc4cccnc43)c2C)cc1	-2.2%	0.0%	-0.8%	?
COc1ccccc1C(=O)NC1(C(F)(F)F)C(=O)Nc2c1c(=O)[nH]c(=O)n2-c1ccc(F)cc1 (stereo not given)	4.3%	-0.5%	7.0%	?
NS(=O)(=O)c1ccc(Cc2ncc(C(F)(F)F)cc2Cl)s1	3.8%	11.6%	?	20.6µM*
O=C(Nc1ccccc1Cl)N1CCN(c2ccc3nnc(-c4ccccc4)n3n2)CC1	?	3.2%	-5.2%	?
CCOC(=O)c1cnc2ccc(OC)cc2c1NCc1ccccc1	0.6%	4.5%	-7.7%	-13.1%
COc1cc(-c2ccc3ncnc(N(C)Cc4csc(C)n4)c3c2)cc(OC)c1OC	-0.8%	·	0.7%	-23.4%
Cc1sc2ncnc(N3CCC(C(=O)N(C)CC(=O)Nc4ccccc4Cl)CC3)c2c1C	20.9%	-1.8%	?	23.1µM*
Cc1ccc(C(=O)c2sc(Nc3ccc(F)cc3)nc2N)c(C)c1	7.3%	-2.8%	2.1%	?
Cc1cccc(Cn2c(NCCO)nc3c2c(=O)n(C)c(=O)n3C)c1	1.6%	-0.2%	-18.7%	4.11µM*
CN1/C(=C\C(=S)NC(=O)c2ccc([N+](=O)[O-])cc2)C(C)(C)c2ccccc21	9.4%	1.6%	-17.1%	?
COc1ccc(-c2noc(N3CCC(C(=O)NC(C)c4ccccc4)CC3)n2)cc1 (stereo not given)	?	-0.4%	-20.1%	23.1µM*
CC(C)N(C(=O)/C=C/c1cccc([N+](=O)[O-])c1)C(C)C	1.0%	14.1µM*	0.1%	4.4%
COc1ccc(-c2onc(C)c2C)cc1S(=O)(=O)NC1CCC(C)CC1 (stereo not given)	?	0.6%	-23.8%	20.6µM*
SMILES	Pin1 inhibitor	Nrf2 activator	A549 viability	Nrf2 inh
O=C(O)Cn1nc(N2CCN(c3ccccc3)CC2)ccc1=O	-4.3%	-0.5%	1.5%	0.9%
CCNC(=S)N/N=C/c1cc(C)ccc1C	-3.7%	12.1%	3.6%	1.0%
CNC(=O)c1cc(Oc2ccc(NC(=O)Nc3ccc(Cl)c(C(F)(F)F)c3)cc2)ccn1	7.3%	-2.0%	?	25.9µM*
OC[C@H]1O[C@@H](n2cnc3c(NCc4ccco4)ncnc32)[C@H](O)[C@@H]1O	-3.7%	?	?	8.2µM*
Cc1nn(C2CCS(=O)(=O)C2)c(Cl)c1/C=C/C(=O)OCC(=O)c1cc(C)n(-c2ccc(F)cc2)c1C (stereo not given)	26.2%	0.5%	9.6%	20.6µM*
Cc1cc(C)c(C(=O)/C=C/c2ccc(C(C)C)cc2)c(=O)[nH]1	-0.2%	-1.0%	-19.3%	18.4µM*
CC(C)c1nc2sc3ccccc3c(=O)c2c(=O)n1Cc1ccccc1	25.6%	0.5%	-7.4%	25.9µM*
CCN(CC)C(=O)C1CCCN(C(=O)c2cc(COc3ccc4ncccc4c3)on2)C1 (stereo not given)	-4.0%	1.7%	1.0%	?
CC(C)(C)c1ccc(/C=N/NC(=O)Cc2c[nH]c3ccccc23)cc1	2.4%	3.0%	?	25.9µM*
C=Cc1c(C)c2cc3[nH]c(cc4nc(cc5nc(cc1[nH]2)C(C)=C5CCC(=O)O)C(CCC(=O)O)=C4C)c(C)c3C=C	31.6µM*	0.4%	?	?
CCOc1c(Br)cc(C2CC(=O)Nc3cc4c(cc32)OCO4)cc1OC (stereo not given)	1.0%	-0.2%	0.7%	20.6µM*
Nc1c(C(=O)NCc2ccco2)c2nc3ccccc3nc2n1CCc1ccccc1	14.5%	0.8%	5.1%	?
CCOc1ccc(Nc2c(S(=O)(=O)c3ccc(Cl)cc3)cnc3ccc(OC)cc23)cc1	6.1%	3.2%	-21.9%	?
COc1cc(C(=O)Nc2cc3c(cc2C)n(C)c(=O)c(=O)n3C)cc(OC)c1OC	4.7%	-0.6%	1.7%	-3.0%
Cc1ccc(N(C(C)C(=O)Nc2cc(Cl)ccc2Oc2ccccc2)S(C)(=O)=O)cc1 (stereo not given)	-9.6%	2.4%	-0.5%	20.6µM*
CN1C(=O)C(C)(C)c2cc(S(=O)(=O)NCc3ccc(C(=O)Nc4ccc(Cl)cc4)cc3)ccc21	1.3%	4.7%	-15.0%	18.4µM*
COc1cc(OC)c(NC(=O)c2csc(C)c2)cc1Cl	3.5%	12.6µM*	-2.5%	21.1%
COc1ccc(CCNC(=O)c2cc(-c3ccc(Cl)cc3)on2)cc1OC	-4.0%	-0.9%	-5.4%	-5.8%
Cn1c(=O)c2c(nc(NCCO)n2CCCc2ccccc2)n(C)c1=O	8.8%	0.5%	-0.1%	20.6µM*
COc1ccc(NC(=O)c2ccc3c(=O)n(-c4ccc(OC)cc4OC)c(=S)[nH]c3c2)c(OC)c1	0.6%	0.3%	-10.1%	25.9µM*
CCN(CC)S(=O)(=O)c1cccc(NC(=O)C2SC(=Nc3ccc(C)cc3C)C(C(=O)NC(C)COC)=C2N)c1 (stereo not given)	4.4%	1.7%	?	20.6µM*
O=C(Cc1ccc(Cl)cc1)Nc1ccc2oc(-c3ccc(F)cc3)nc2c1	0.6%	0.4%	-0.5%	?
COc1ccc(NS(=O)(=O)c2ccc3c(c2)CC(C)N3C(=O)C2CCC2)cc1OC (stereo not given)	-8.2%	-0.8%	?	·
Nc1ccc(Cn2ccc3c4c(N)nc(N)nc4ccc32)cc1	1.6%	16.9%	-15.4%	0.82µM*
COc1ccc(NC(=O)C(NC(=O)/C=C\c2ccc3c(c2)OCO3)c2ccccc2)cc1 (stereo not given)	8.5%	-0.4%	?	-19.4%[9.27 µM]
CC(C)CC(=O)NC(=S)Nc1cccc(NC(=O)c2ccccc2)c1	-2.2%	3.6%	-15.7%	14.6µM*
